In one experiment the target is SIAE. Kind of experiment: pooled miR-30 sensor sort-seq; sequence = guide strand. To be noted: shRNA.
Turning to TTTAACTCGAACAACAGTTTGC, the sensor-assay potency score (higher = more potent) is -0.109.

For TATCTGTAACACAGTCATCTGC, the sensor-assay potency score (higher = more potent) is -0.344.

With TAGACAACTCCCTTGTAGCATT, the sensor-assay potency score (higher = more potent) is -0.9.

For TTGAGGTCCAATTTGTCTGTAG, the sensor-assay potency score (higher = more potent) came to 0.183.

In turn, TTAAATATCTGTAACACAGTCA registered a sensor-assay potency score (higher = more potent) of 0.571.

Regarding TATCTTGTTGTCCTTTTTCTGC, the sensor-assay potency score (higher = more potent) is -1.26.

Sequence TTATTTTCTCCAAAGTCTGTTG had a sensor-assay potency score (higher = more potent) of -0.694.

Consider TAACACAGTCATCTGCATGTTA, for which the sensor-assay potency score (higher = more potent) was -0.177.

In the case of TTGATGTATGAAGCAAAGCGAA, the sensor-assay potency score (higher = more potent) is -1.38.

The next experiment has as its target SIK3. The experiment is described as above. The note with it: shRNA.
TCTGTTTGAACTTCCGACGTGC yielded a sensor-assay potency score (higher = more potent) of 0.851.

With TTGAACTCTTACTGTCTTGGAA, the sensor-assay potency score (higher = more potent) is -0.119.

As for TTCATAATTTGAACTTCCCGGA, the sensor-assay potency score (higher = more potent) is -0.153.

The sequence TATGATCTTGATAGCAACCTTG displayed a sensor-assay potency score (higher = more potent) of -0.675.

With TAAATCACGATGAACAATGTTC, the sensor-assay potency score (higher = more potent) is -0.457.

With TACATAAGCATCGTCGCTGTTC, the sensor-assay potency score (higher = more potent) was -0.402.

Sequence TTATCTATGATCTTGATAGCAA came in with a sensor-assay potency score (higher = more potent) of -0.377.

Consider TTAATGACTGCAGTGTCTGTTC, for which the sensor-assay potency score (higher = more potent) was -0.0807.

For the sequence TCTAACACCAACATATGGCGGA, the sensor-assay potency score (higher = more potent) amounted to 0.184.

In turn, TACTTGAACTCTTACTGTCTTG had a sensor-assay potency score (higher = more potent) of -0.689.

TTAGTTGTTGGCATTCAGCTAT came in with a sensor-assay potency score (higher = more potent) of -0.107.

With TAGCTGAGCAGAATGTCTGTAA, the sensor-assay potency score (higher = more potent) is -0.0523.

A further experiment concerns the target SIPA1L2. Described as above. The note with it: shRNA.
TTGTCGAAGAATTAATTCCAGC registered a sensor-assay potency score (higher = more potent) of -1.01.

Regarding TAACAGTTCGAAGCTTTCGGAA, the sensor-assay potency score (higher = more potent) is -0.928.

With TACAACATTCTTGGAATCCTTT, the sensor-assay potency score (higher = more potent) is -0.254.

TAATCTAATCCTGAGATGCGGA showed a sensor-assay potency score (higher = more potent) of -0.642.

Turning to TTGTCTTGTTTTTCCTTCCGAA, the sensor-assay potency score (higher = more potent) was -0.306.

The sequence TAGCTTGTGCTTCTCTTCTTGT gave a sensor-assay potency score (higher = more potent) of -0.716.

In the case of TTCAGCACAGTTGTCTACCGAG, the sensor-assay potency score (higher = more potent) was -0.567.

In turn, TTGTTCATCAAGCTTGAGCAGC yielded a sensor-assay potency score (higher = more potent) of -0.923.

Sequence TTATACATCTCTTCCTCTGTGC yielded a sensor-assay potency score (higher = more potent) of 0.628.

The sequence TACTTTTTGAACAGTGAGCTGA showed a sensor-assay potency score (higher = more potent) of 0.29.

TTGAACTTTGAAGAGGCTCTGC showed a sensor-assay potency score (higher = more potent) of 0.37.

In turn, TAGCGCTTCACTTTCTCCCTGT gave a sensor-assay potency score (higher = more potent) of 0.691.

The target in a further experiment is SIRPD. The experiment is described as above. To be noted: shRNA.
TACAGTCTGTGACATCTCCGTT registered a sensor-assay potency score (higher = more potent) of -0.562.

Sequence TTGGATTCTGCTCAGTAACAAA came in with a sensor-assay potency score (higher = more potent) of -1.61.

In the case of TTGTAGATTAATTTCCGGTTTG, the sensor-assay potency score (higher = more potent) was -0.577.

In turn, TTGAACCACAAGACAGGTCCAT gave a sensor-assay potency score (higher = more potent) of -0.0742.

Consider TTGCACATGGAACACATGTGTG, for which the sensor-assay potency score (higher = more potent) was -0.922.

In turn, ATTTATTGTACGATCAAGCTGG gave a sensor-assay potency score (higher = more potent) of 0.545.

For AAATTGTAGATTAATTTCCGGT, the sensor-assay potency score (higher = more potent) was -0.422.

Source of the values: the OligoGym collection.
Also: reference of the scale not given here.
